Compound activity as filed in PubChem.
Shown are actives, neighbours in structure and some others; about 4.1% of the full set was active somewhere.
Gli-Sufu block: Gli-Sufu pathway antagonists, primary screen, luciferase luminescence, Sufu-KO-LIGHT cells, uHTS; Sufu-KO-LIGHT fibroblasts, Gli luciferase reporter luminescence; inhibition, % at 5 µM; 340,000 tested, 0.74% active;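 active = inhibition above about 55%, limit read from the data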;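 note: 0% = DMSO-treated cells and 100% = wells with medium but no cells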
Mdm2 MdmX PPI: inhibitors of human Mdm2-MdmX association, primary screen, cell-based, luminescence, split luciferase, SaOS-2, uHTS | AID 485346, 2010 | 330,000 tested, 3% active | Protein Mdm4 (Homo sapiens) + E3 ubiquitin-protein ligase Mdm2 (Homo sapiens), … | inhibition, % at 8 µM | SaOS-2 split-luciferase Mdm2/MdmX complementation;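 active = inhibition of at least 50% at 8 µM in the primary screen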
Target sequence (O15151 whole entry, looked up): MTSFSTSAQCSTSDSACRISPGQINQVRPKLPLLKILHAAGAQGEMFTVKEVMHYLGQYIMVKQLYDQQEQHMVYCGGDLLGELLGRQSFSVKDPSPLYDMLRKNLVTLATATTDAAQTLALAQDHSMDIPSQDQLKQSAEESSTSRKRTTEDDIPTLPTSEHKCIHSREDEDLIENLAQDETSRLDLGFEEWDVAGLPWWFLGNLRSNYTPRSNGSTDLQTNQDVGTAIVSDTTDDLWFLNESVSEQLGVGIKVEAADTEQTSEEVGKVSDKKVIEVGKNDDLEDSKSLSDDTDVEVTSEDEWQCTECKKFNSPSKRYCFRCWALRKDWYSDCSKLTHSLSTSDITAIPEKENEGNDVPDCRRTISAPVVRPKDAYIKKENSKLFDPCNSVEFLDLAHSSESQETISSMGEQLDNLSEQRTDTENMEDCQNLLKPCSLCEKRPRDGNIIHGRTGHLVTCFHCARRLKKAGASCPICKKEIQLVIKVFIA
Target sequence (Q00987 whole entry, looked up): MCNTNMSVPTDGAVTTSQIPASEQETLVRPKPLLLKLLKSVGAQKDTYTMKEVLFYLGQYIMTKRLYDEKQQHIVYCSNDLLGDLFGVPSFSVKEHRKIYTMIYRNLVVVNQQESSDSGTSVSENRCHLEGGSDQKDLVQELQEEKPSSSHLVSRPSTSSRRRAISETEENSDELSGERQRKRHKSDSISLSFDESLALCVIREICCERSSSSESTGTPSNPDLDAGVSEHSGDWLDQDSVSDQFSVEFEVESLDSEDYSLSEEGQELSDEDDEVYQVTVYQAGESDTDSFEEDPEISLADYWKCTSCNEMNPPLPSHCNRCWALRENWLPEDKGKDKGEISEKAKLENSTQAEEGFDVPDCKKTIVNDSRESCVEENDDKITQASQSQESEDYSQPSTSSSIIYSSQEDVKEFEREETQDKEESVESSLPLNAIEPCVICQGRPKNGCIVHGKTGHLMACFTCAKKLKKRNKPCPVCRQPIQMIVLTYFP
aSyn UTR inh: MLPCN primary screen, SNCA 5' untranslated region; 300,000 tested, 0.82% active; inhibition, % (tested at 7.5 µM); alpha-synuclein 5'UTR reporter, inhibitor activity; in the data active = inhibition above about 60%; inconclusive = no clear call, values can overlap the other calls;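 note: H4 neuroglioblastoma cells stably carrying SNCA 5'UTR luciferase fusion; 0% = DMSO wells and 100% = positive control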
Jurkat NFkB inh: inhibitors of induced NF-kB luciferase reporter, primary screen, TCR NF-kB activation inhibitor project, cell-based, luminescence, uHTS; AID 435003, 2010; 330,000 tested, 0.53% active; Jurkat, PMA/ionomycin-induced NF-kB luciferase reporter; inhibition, % at 4 µM; in the data active = inhibition above about 50%
KLF5 inhibitor: KLF5 expression inhibitors, primary screen, DLD-1 cells, luminescence; 290,000 tested, 0.23% active; DLD-1 KLF5 promoter-luciferase reporter; AID 1700, 2009; inhibition, % at 5 µM;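 active = inhibition above a per-plate limit of that plate's mean compound inhibition plus 3 SD, cut at about 60% in these data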;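 note: 0% = DMSO wells and 100% = LY294002 at 200 µM; higher means less KLF5 promoter-driven luciferase light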
697 NFkB inh: inhibitors of PMA/ionomycin-induced NF-kB reporter, 697 cells, primary screen, B-cell NF-kB inhibitor project, cell-based, luminescence, uHTS; 697 B-cell NF-kB luciferase reporter, 16 h; inhibition, % at 4 µM; 330,000 tested, 0.33% active; AID 435022, 2010; in the data active = inhibition above about 35%
Mdm2-MdmX conf: Mdm2-MdmX complex disruptors, retested hits, confirmation, luminescence, single concentration; AID 489028, 2010; shares compounds with Mdm2 MdmX PPI; Mdm2-MdmX binding, luminescent assay; 10,000 tested, 55% active; inhibition, % at 8 µM; in the data active = inhibition above about 40%
FLuc counter: full-length luciferase signal inhibition, confirmation, counter-screen for Mdm2/MdmX interaction inhibitor project, cell-based, single concentration, SaOS-2; shares compounds with Mdm2 MdmX PPI; SaOS-2 full-length luciferase counterscreen, luminescence; inhibition, % at 8 µM; 6,200 tested, 77% active;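 active = mean inhibition at 8 µM reaching about 37%, which flags the compound as non-specific, limit read from the data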;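 note: p53-null SaOS-2 cells with luciferase driven by a doxycycline-inducible promoter; compound on cells about two nights before reading with doxycycline added after day one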
An asterisk follows results filed as active; ? = inconclusive; . = no result given.

SMILES | Gli-Sufu block | Mdm2 MdmX PPI | aSyn UTR inh | Jurkat NFkB inh | KLF5 inhibitor | 697 NFkB inh | Mdm2-MdmX conf | FLuc counter
Cn1c(=O)n(CC(=O)Nc2ccc(F)cc2)c2ccccc21 | -2 | 1 | 26 | 0 | -7 | 19 | . | .
Cc1cc(NC(=O)c2cc(-c3cccs3)nc3ccccc23)no1 | -10 | 51* | 2 | 26 | -79 | -8 | 27 | .
COc1ccc2nc(SCC(=O)N3CC(=O)Nc4ccccc43)c(C#N)cc2c1 | 12 | 65* | 33 | 19 | -17 | 15 | 68* | 46*
COc1nc(/C=C/N(C)C)c([N+](=O)[O-])c(OC)n1 | 4 | 52* | 22 | -1 | -30 | -17 | 22 | .
Cc1cc2oc(=O)cc(CN3CCCCC3C)c2cc1Cl (stereo not given) | 2 | 8 | 34 | 14 | -16 | 17 | . | .
O=C(CCl)NCc1cc(-c2ccc(Cl)cc2)no1 | 14 | 73* | -65 | 35 | 3 | 16 | 29 | 66*
C/C(=N\NC(=S)Nc1ccc(F)cc1)c1ccc2c(c1)OCCO2 | -12 | 64* | -80 | 36 | -36 | -44 | 62* | 56*
O=C(Nc1ccnn1C1CCN(CCCc2ccccc2)CC1)c1cccc(F)c1 | 16 | 22 | -4 | -11 | -34 | -10 | . | .
CCOc1ccc2nc(Nc3nc(CSc4nnnn4-c4ccccc4)cc(=O)[nH]3)nc(C)c2c1 | 16 | 75* | 5 | 33 | -17 | -11 | 16 | .
CC[C@@H]1CC=C[C@H]2[C@H]1C(=O)N(Cc1ccccc1)[C@H]2c1ccoc1 | 0 | 69* | -10 | 17 | . | -144 | 9 | .
Cc1cc(C)cc(S(=O)(=O)c2cn(C)c3cc(N4CCN(C)CC4)c(F)cc3c2=O)c1 | 4 | 96* | -8 | -10 | -23 | 12 | 12 | .
O=C(Nc1ccccc1)C1=C[C@@H](c2csc3ccccc23)C[C@@H](OCc2ccc(CO)cc2)O1 | 13 | 32 | 28 | 46 | 7 | 15 | . | .
O=C(NCc1nc(-c2ccc(C(F)(F)F)cc2)no1)Nc1ccc(F)cc1F | 1 | 11 | -10 | 4 | -17 | 26 | . | .
COc1ccc([C@H]2CC(=O)C=C(c3cc(OC)ccc3OC)C2)cc1 | 6 | 51* | . | 44 | . | -23 | 51* | 54*
CCC(C)(C)NC(=O)CN(C(=O)CCC(=O)Nc1nccs1)c1ccc2c(c1)OCCO2 | 11 | 22 | -35 | -10 | -8 | -3 | . | .
COc1ccc([C@H]2CC(=O)C=C(c3cc(F)ccc3OC)C2)cc1 | 2 | 25 | . | 20 | . | 5 | . | .
COc1cc(OC)c(OC)cc1/C=C1\CCC/C(=C\c2cc(OC)c(OC)cc2OC)C1=O | 33 | 67* | -29 | 40 | 18 | 5 | 43* | 82*
CCOc1ccc(/C=N/NC(=O)c2c(C)n(C)c3ccc(OC)cc23)cc1 | -14 | 31 | 10 | 37 | 15 | 5 | . | .
CC(=O)NCCCC(=O)NN1C(=S)N(Cc2ccccc2)C(=O)C1CC(=O)Nc1cccc(C)c1 (stereo not given) | 1 | -25 | -12 | -9 | 19 | 0 | . | .
Cc1cc(NC(=O)CSc2nnc(-c3ccncc3)n2N)ccc1Br | 7 | 22 | 1 | -7 | -18 | 13 | . | .
CCc1ccc(Nc2n[n+](-c3ccccc3)c(/C=C/c3ccccc3)s2)cc1 | . | 52* | -169 | -18 | -21 | 0 | -31 | .
COC(=O)c1ccc(/C=C/c2c(-c3ccsc3)sc3ccccc23)cc1 | -2 | 19 | 13 | -18 | -20 | 7 | . | .
OCCN=C1CCCc2c1[nH]c1ccc(Cl)cc21 | -12 | 37 | 52 | 11 | -4 | -7 | . | .
CCc1nn(CCCC(=O)N2CCc3ccccc3C2)c(=O)c2cc3occc3n12 | 30 | -6 | 13 | 1 | -12 | 14 | . | .
CC(C)C[C@H](NC(=O)c1nc[nH]c1C(=O)N[C@@H](CC(C)C)C(=O)OC(C)(C)C)C(=O)OC(C)(C)C | -4 | 80* | 54 | 11 | . | 19 | 7 | .
SMILES | Gli-Sufu block | Mdm2 MdmX PPI | aSyn UTR inh | Jurkat NFkB inh | KLF5 inhibitor | 697 NFkB inh | Mdm2-MdmX conf | FLuc counter
COc1ccc(C)cc1NC(=O)c1nnn(Cc2cccc(F)c2)c1N | 23 | 2 | 48 | 15 | 48 | 34 | . | .
O=c1cc(N/N=C/c2ccccc2)[nH]c(=O)[nH]1 | -6 | 70* | 23 | -23 | . | -20 | 21 | .
O=C(NC(Cc1c[nH]c2ccccc12)C(=O)Nc1ccc(F)cc1)c1cccs1 (stereo not given) | -5 | 86* | 34 | -6 | -9 | -129 | 71* | 70*
O=C1S/C(=C/c2ccccc2F)C(=O)N1CCN=C1NS(=O)(=O)c2ccccc21 | 7 | 21 | 1 | 9 | -13 | 5 | . | .
CCCCN(C(=O)c1cc(CC)c(C)s1)c1c(N)n(CCC)c(=O)[nH]c1=O | -5 | -23 | -18 | 0 | . | -2 | . | .
O=C(Nc1nc(-c2cccc([N+](=O)[O-])c2)cs1)C(c1ccccc1)c1ccccc1 | 1 | 43 | 21 | -2 | -7 | 17 | . | .
O=C(CCl)c1ccc2c(c1)CCN2C(=O)C1CC1 | . | 80* | -94 | 17 | -16 | 13 | 39 | 27
S=C(NCc1cccnc1)Nc1cccc2ccccc12 | -1 | 27 | -34 | 6 | -11 | 1 | . | .
COC(=O)C1=C(C)N(Cc2ccccc2)C(=NCc2cccc(C(F)(F)F)c2)N[C@H]1c1cccc(C(F)(F)F)c1 | -8 | 100* | . | 3 | . | 9 | 100* | 49*
C/C(=N/NC(=O)CN1CCN(S(=O)(=O)c2ccc(C)cc2)CC1)c1ccco1 | 4 | -21 | -7 | -8 | 11 | -36 | . | .
CCC(=O)/C=C1/Sc2ccccc2N1CC | 5 | 2 | 0 | 8 | -21 | 14 | . | .
